Sampled rows, rich in hits. Any-hit rate of the full collection: about 1.7%.
DUSP3 inh – inhibitors of human VHR1 phosphatase (DUSP3) | P51452 | recombinant VHR phosphatase, pNPP absorbance | inhibition, % at 13.3 µM | 290,000 compounds, 0.52% hits; in the data active means inhibition above about 50%
3CLpro inhibitor – SARS-CoV 3CLpro protease inhibition; P0C6X7; recombinant SARS-CoV 3CLpro, quenched FRET peptide cleavage; inhibition, % at 6 µM; 290,000 compounds, 0.14% hits; in the data active means inhibition above about 12%
CCHF vOTU inh – blocks the CCHF virus ovarian tumor domain protease. AID 651958. 370,000 compounds, 0.55% hits. CCHFV vOTU protease, Pep-AMC fluorescence. inhibition, % at 11.5 µM; in the data active means inhibition above about 30%
PriA SSB inh – K. pneumoniae PriA-SSBct interaction inhibition; 430,000 compounds, 0.6% hits; AlphaScreen SSBct-PriA binding, biotinylated peptide; AID 1272365; inhibition, % at 33 µM; in the data active means inhibition mostly above about 37%, no sharp cut-off; inactive means mostly below about 20%
RecA splice inh – blocks M. tuberculosis RecA intein splicing; P9WHJ3; cell-free RecA intein splicing, fluorescence; inhibition, % (concentration not given with the values); 290,000 compounds, 0.75% hits; AID 2221; in the data active means inhibition above about 30%
Target sequence (P9WHJ3 whole entry, looked up, canonical isoform): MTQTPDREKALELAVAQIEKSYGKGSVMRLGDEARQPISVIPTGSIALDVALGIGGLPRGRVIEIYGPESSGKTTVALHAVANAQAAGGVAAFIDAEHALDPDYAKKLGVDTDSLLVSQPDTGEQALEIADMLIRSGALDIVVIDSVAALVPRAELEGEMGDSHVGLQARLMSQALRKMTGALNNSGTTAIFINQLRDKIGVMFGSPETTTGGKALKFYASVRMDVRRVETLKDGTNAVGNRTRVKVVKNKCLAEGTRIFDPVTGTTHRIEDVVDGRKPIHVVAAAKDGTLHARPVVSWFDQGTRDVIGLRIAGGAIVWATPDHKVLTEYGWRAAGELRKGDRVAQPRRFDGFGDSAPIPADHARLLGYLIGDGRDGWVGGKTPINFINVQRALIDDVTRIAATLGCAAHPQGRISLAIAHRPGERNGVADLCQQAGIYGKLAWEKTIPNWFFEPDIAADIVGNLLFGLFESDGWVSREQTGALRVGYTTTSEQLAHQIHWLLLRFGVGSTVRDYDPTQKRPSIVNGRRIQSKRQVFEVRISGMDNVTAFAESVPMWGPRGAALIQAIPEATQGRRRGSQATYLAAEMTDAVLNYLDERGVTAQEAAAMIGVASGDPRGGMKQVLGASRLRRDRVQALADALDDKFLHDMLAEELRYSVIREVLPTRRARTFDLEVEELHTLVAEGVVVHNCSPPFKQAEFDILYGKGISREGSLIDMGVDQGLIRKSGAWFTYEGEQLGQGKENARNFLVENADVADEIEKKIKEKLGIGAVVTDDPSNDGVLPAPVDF
A number is an active result; i = inactive; nt = no result given.

SMILES	DUSP3 inh	3CLpro inhibitor	CCHF vOTU inh	PriA SSB inh	RecA splice inh
Cc1nc(NC(=O)c2ccc(N3CCCCC3)nn2)sc1C(=O)N(C)C	nt	nt	nt	48	nt
CCCOc1cccc(-c2nc3ccccc3c(=O)o2)c1	i	i	i	i	43
CCC(C)Nc1c([N+](=O)[O-])cc(C)cc1[N+](=O)[O-] (centres undefined)	i	i	i	53	i
CCC(=O)Oc1ccc(C(=O)Nc2cccc(C(=O)c3ccccc3)c2)cc1	i	i	i	i	36
Cc1cc(NC(=O)C(=O)NCCc2ccc3c(c2)CCCN3C)c2ccccc2n1	nt	nt	nt	42	nt
CC1(C)CC(=O)C(c2cc(NS(=O)(=O)c3ccc(Cl)cc3)c3ccccc3c2NS(=O)(=O)c2ccc(Cl)cc2)C(=O)C1	nt	nt	nt	i	nt
COc1cnc(-c2ccccn2)nc1N1CCOCC1	nt	nt	nt	156	nt
O=C(NC[C@@H](c1cccs1)N1CCc2ccccc21)c1ccccc1Br	nt	nt	nt	i	nt
CCOC(=O)c1ccc2nc(NC(=O)Cc3ccc(C)c(C)c3)sc2c1	nt	nt	nt	i	nt
CCOC(=O)c1cc(C)sc1NC(=O)CSc1nnnn1C	i	i	i	i	i
N=c1c2c(-c3ccccc3)c(-c3ccccc3)n(Cc3ccccc3)c2ncn1CCCn1ccnc1	i	i	i	46.2	i
Cc1noc(C(=O)NCc2ccccc2)c1Cl	i	i	i	104	i
COc1cc(C2(c3ccc(O)c(OC)c3)C(=O)N(C)c3ccc(Br)cc32)ccc1O	nt	nt	i	i	nt
Cc1cc(C(F)(F)F)nc(CCNC(=O)Nc2ccc3c(c2)OCO3)n1	nt	nt	nt	44.0	nt
O=C(NCC(c1cccc2ccccc12)N1CCCC1)C(=O)NC1CCCC1 (centres undefined)	nt	nt	nt	i	nt
O=[N+]([O-])c1cc(F)c(N2CCc3ccccc3C2)cc1N1CCOCC1	nt	nt	nt	75.3	nt
Cc1cc(=O)[nH]c(NN=Cc2c(O)n(-c3ccccc3)c(=O)c3ccccc23)n1	nt	nt	nt	85	nt
CC(=O)N1CCc2ccc(NC(=O)Cc3ccsc3)cc2C1	nt	nt	nt	i	nt
Cc1cc(C(=O)Nc2nc(-c3ccccn3)cs2)on1	nt	nt	nt	94	nt
Cc1cc(C)cc(NC(=O)Cn2cnc3c(-c4ccc(Cl)cc4)csc3c2=O)c1	nt	nt	nt	i	nt
O=C(Nc1ccccc1-c1nc2ccccc2[nH]1)C1CCCCC1	nt	nt	nt	i	nt
Cc1cc(/C=C(\C#N)C(=O)NCc2ccccc2)cc(C)c1O	52	i	i	i	i
Cc1ccc(CN2CCCN(Cc3ccc(F)cc3Cl)S2(=O)=O)cc1	52.6	i	i	i	i
O=C(O)c1cc(I)ccn1	nt	nt	nt	67	nt
O=C(NCc1ccc(F)cc1)Nc1ccccc1-c1cn2ccsc2n1	nt	nt	nt	i	nt
SMILES	DUSP3 inh	3CLpro inhibitor	CCHF vOTU inh	PriA SSB inh	RecA splice inh
COCCCNC(=O)c1ccccc1Oc1ccccc1	i	i	i	i	i
O=C(Nc1cccc2ncccc12)c1ccc(Cl)cc1	i	i	i	47.9	i
C[C@@H](C(=O)NCc1ccco1)N1C(=O)N2CCc3c([nH]c4ccccc34)[C@@]2(C)C1=O	i	i	i	47.1	i
O=C(NC1CC2CCCC(C1)N2Cc1ccccc1)c1cccc(F)c1 (centres undefined)	55.7	i	i	i	i
COC(=O)c1scc(C)c1NC(=O)/C=C/C(=O)O	i	i	i	i	i
CS(=O)(=O)CC[C@H](N)c1nc(-c2ccco2)no1	nt	nt	nt	i	nt
CCn1c(NC(=O)c2cccc(Cn3cc(Cl)cn3)c2)nc2ccccc21	51	i	i	i	i
CCCCNC(=O)C[C@H]1C[C@@]2(C(=O)OC)C(=C[C@H](C(C)(C)C)O[C@@H]2C)N(CCC2=CCCCC2)C1=O	nt	nt	i	nt	nt
COC(CNC(=O)C1COc2ccccc2O1)c1ccsc1 (centres undefined)	nt	nt	nt	i	nt
CCOc1ccc(Nc2ccc(S(=O)(=O)N3CCOCC3)cc2[N+](=O)[O-])cc1	nt	nt	i	nt	nt
O=Cc1s/c(=N\S(=O)(=O)c2ccccc2)n(CCCCl)c1Cl	i	i	i	nt	95
COc1cc(NC(=O)NCC(c2ccc3c(c2)CCCN3C)N2CCCC2)cc(OC)c1 (centres undefined)	nt	nt	nt	40	nt
CCC(C(=O)NC1CCCC1)N(C(=O)Cn1nnc(-c2ccc(C)o2)n1)c1ccc(F)cc1 (centres undefined)	53	i	i	i	i
Cc1ccc2c(c1)N(Cc1ccccc1Cl)N=C(C(=O)N1CCOCC1)S2(=O)=O	nt	nt	nt	i	nt
COc1cc(NC(=O)Cn2ncc(Cl)c(Cl)c2=O)c(C)cc1[N+](=O)[O-]	i	i	i	i	53
Cc1ccc(NCc2ccc(O)c3ncccc23)cc1C	i	i	i	41	i
CCOc1ccc(C(C)C)cc1S(=O)(=O)N(C)C1CCCCC1	nt	nt	nt	i	nt
O=c1c2ccccc2nc2c3ccccc3c(NCc3cccnc3)nn12	i	i	i	i	nt
O=[N+]([O-])c1ccc(O)c(C=NNC2=NS(=O)(=O)c3ccccc32)c1	nt	nt	nt	51	nt
O=C(CNC(=O)N1CC(=O)Nc2ccccc21)Nc1ccccc1F	i	i	i	i	i
Cc1ccc(C)c(N(C(=O)c2csnn2)C(C(=O)NC2CCCCC2)c2ccccn2)c1 (centres undefined)	50	i	i	i	i
CC(=O)[C@@H]1[C@@H]2C(=O)N(C3CCCCC3)C(=O)[C@@H]2C2c3ccccc3C=CN21 (some centres undefined)	i	i	nt	nt	nt
O=S(=O)(Nc1ccc(-c2ccc3nncn3n2)cc1)c1ccccc1F	nt	nt	i	i	i
COC(=O)C1=C(C)N(Cc2cccc(C(F)(F)F)c2)C(=NCc2ccc(C(F)(F)F)cc2)NC1c1ccc(F)cc1 (centres undefined)	nt	nt	i	nt	nt
Cc1nc(-n2cccc2)sc1C(=O)NCCc1ccc(S(N)(=O)=O)cc1	nt	nt	nt	i	nt
SMILES	DUSP3 inh	3CLpro inhibitor	CCHF vOTU inh	PriA SSB inh	RecA splice inh
O=Nc1c(O)ccc2cc(S(=O)(=O)O)ccc12	nt	nt	nt	i	nt
CCCN1CCCc2cc(CCNC(=O)C(=O)Nc3cc(C)nc4ccccc34)ccc21	nt	nt	nt	i	nt
O=S(=O)(Nc1ccc(-c2ccc3nnc(-c4ccccn4)n3n2)cc1)c1ccccc1F	nt	nt	nt	101	nt
CC1(C)Oc2ccc3ccc(=O)oc3c2C(=CNc2ccccn2)C1=O	nt	nt	nt	i	nt
Nc1nc(C(=O)N2CCOCC2)nn1C(=O)c1ccc(Cl)cc1	i	i	i	i	32
COc1cccc(CNc2cccc3cccnc23)c1O	i	i	i	i	i
N#Cc1ccccc1NC(=O)C(=O)NCCc1cn2c(n1)SCC2	nt	nt	nt	i	nt
